Compounds without any hit were thinned out: in the full panel of roughly 79,000, 15% have a hit. Active and inactive are the calls of the source. No stated cut-off is given here; in the data, active means growth inhibition above about 70%; inactive means the rest.
Columns and labels:
[1] = NCI Yeast Anticancer Drug Screen. Data for the rad50 strain (AID 155);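 further: 0% = growth of vehicle-only cultures of the same strain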; details: S. cerevisiae rad50 strain growth inhibition; at 50.0 µM; stronger effect = higher value
In short: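 Growth of the mutant yeast was measured after compound exposure and referenced to vehicle-treated cultures.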

[2] = NCI Yeast Anticancer Drug Screen. Data for the mec2-1 strain (AID 157); details: S. cerevisiae mec2-1 strain, at 50.0 µM, stronger effect = higher value
In short: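 Using mec2-1 yeast: add compound, measure growth, express inhibition versus vehicle-treated cultures.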

[3] = NCI Yeast Anticancer Drug Screen. Data for the sgs1 mgt1 strain (AID 161);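 further: 0% = growth of cultures given vehicle only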; details: S. cerevisiae sgs1 mgt1 strain, at 50.0 µM, stronger effect = higher value
In short: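 Compounds are added to genetically altered yeast, and growth is compared with cultures given vehicle alone to give percent inhibition.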

[4] = NCI Yeast Anticancer Drug Screen. Data for the cln2 rad14 strain (AID 165);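 further: 0% = growth equal to vehicle treated cultures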; details: S. cerevisiae cln2 rad14 strain, at 50.0 µM, stronger effect = higher value
In short: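 Yeast strain cln2 rad14, bearing defects in cell cycle control and DNA repair, serves as the test system; values reflect growth inhibition compared with vehicle.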

[5] = NCI Yeast Anticancer Drug Screen. Data for the bub3 strain (AID 167); details: S. cerevisiae bub3 mutant strain, at 50.0 µM, stronger effect = higher value
In short: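 Whole-cell yeast assay. The mutant strain was incubated with compounds, and growth inhibition was determined by comparison with vehicle-treated cells.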

[6] = NCI Yeast Anticancer Drug Screen. Data for the mlh1 rad18 strain (AID 175); details: S. cerevisiae mlh1 rad18 strain growth inhibition; at 50.0 µM; stronger effect = higher value
In short: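 Steps: expose repair-defective yeast to compound; measure growth; express inhibition against vehicle-treated controls.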

Measured: growth inhibition

C[Si](C)(CCCOCC1CO1)O[Si](C)(C)CCCOCC1CO1 (stereo unspecified)
inactive: [1] 26.9% | [2] -29.4% | [3] -5.05% | [4] 17.6% | [5] -8.4% | [6] -31.1%

CCNC1(C(=O)O)CCCCC1
inactive: [1] 1.4% | [2] -2.15% | [3] -1.5% | [4] 9.85% | [5] 2.3% | [6] -0.2%

COc1cc2cc3c4cc(OC)c(OC)cc4cc[n+]3cc2cc1OC
inactive: [1] -4.5% | [2] -54.5% | [3] -2.8% | [4] -12.3% | [5] -15.8% | [6] -68%

Cc1[nH]c(=O)nc2nc3ccc(Cl)cc3c(NCCNCCO)c12
inactive: [1] -37.5% | [2] -42.4% | [3] 24.1% | [4] 3.5% | [5] -0.9% | [6] -43.6%

CC(C)=CCc1c(O)ccc(C(=O)C2C(c3c(O)cc(-c4cc5ccc(O)cc5o4)cc3O)C=C(C)CC2c2ccc(O)cc2O)c1O (stereo unspecified)
active: [1] 87% | [2] 90.7% | [3] 90% | [4] 89.4% | [5] 88.2% | [6] 87.9%

NC(=O)NN1CC(=O)N(c2ccccc2)CC1=O
inactive: [1] 7.75% | [2] 8.2% | [3] 6.8% | [4] -18.1% | [5] 14.2% | [6] 28.6%

CN(/N=C\c1ccc2ccccc2c1)C1=NCCN1
inactive: [1] 5.65% | [2] 0.25% | [3] -14.8% | [4] -63% | [5] 4.1% | [6] -12.1%

Nc1cc2c3c(cccc3c1)NC2=O
inactive: [1] 47.5% | [2] 14.4% | [3] 17.9% | [4] 11% | [5] -1.5% | [6] -12.9%

Cc1c(-c2ccccc2)nc(N(C)C)oc1=O
inactive: [1] 19% | [2] -5.05% | [3] -6.8% | [4] -9% | [5] -16.2% | [6] -7.8%

O=C(NCCCCC[N+](CCCCCNC(=O)c1ccccc1)(CCCCCNC(=O)c1ccccc1)CCCCCNC(=O)c1ccccc1)c1ccccc1
inactive: [1] 3.65% | [2] 10.4% | [3] -15.2% | [4] -2.2% | [5] -1.65% | [6] -7.85%

Clc1ccc2cc3ccccc3cc2c1
inactive: [1] -16.7% | [2] 2.5% | [3] -3.95% | [4] -16.4% | [5] 5.8% | [6] -21%

O=C1CN(c2ccc(Cl)cc2)C(=O)CN1CCN1CC(=O)N(c2ccc(Cl)cc2)CC1=O
inactive: [1] -43.5% | [2] -10.3% | [3] -3.25% | [4] 10.6% | [5] -39.6% | [6] -23.6%

CCS(=O)(=O)c1ccc(NC(=O)OCc2ccccc2)cc1
inactive: [1] 12.1% | [2] 23.4% | [3] 22.4% | [4] -4.4% | [5] 25.5% | [6] -2.4%

CC(C)(/C=N\O)NO
inactive: [1] -14.8% | [2] -20.4% | [3] 0.4% | [4] 13.6% | [5] -9.05% | [6] -0.9%

On1ccc(N2CCOCC2)cc1=NC1CCCCC1
inactive: [1] 25.9% | [2] 14.9% | [3] 14.5% | [4] 17.6% | [5] 3.7% | [6] 25.7%

CCOC(=O)C(F)C(C)=O (stereo unspecified)
inactive: [3] 56.2%
active: [1] 92% | [2] 94.5% | [4] 97.4% | [5] 99.5% | [6] 91.8%

CN(C)c1ccc(C=C2c3ccccc3-c3ccccc32)cc1
inactive: [1] -10.8% | [2] -1.35% | [3] 7.75% | [4] -80.9% | [5] 0.9% | [6] 9.1%

CC(=O)c1cc2cc(Br)ccc2oc1=O
inactive: [1] 13.5% | [2] 18% | [3] 16.2% | [4] 24.9% | [5] 14.4% | [6] 23.6%

O=C(O)CCC1(c2ccccc2)NC(=O)NC1=O (stereo unspecified)
inactive: [1] -39.1% | [2] -2.85% | [3] -18.4% | [4] -37% | [5] -1.1% | [6] -6.75%

CCC(=O)Nc1cc(Cl)ccc1Cl
inactive: [1] 34.2% | [2] 11.8% | [3] 10.4% | [4] 10.2% | [5] -8.9% | [6] 11.2%

CN(C)c1ccc(S(=O)(=O)c2ccc(N(C)C)c([N+](=O)[O-])c2)cc1[N+](=O)[O-]
inactive: [1] 24% | [2] -9.65% | [3] -9.8% | [4] 0.45% | [5] 3.65% | [6] -30.9%

CCOP(=O)(OCC)c1nc(Cl)nc(Cl)c1SC(F)(F)F
inactive: [1] 33.3% | [2] 11.3% | [3] 14.5% | [4] 13.2% | [5] -4.4% | [6] 25.2%

Fc1ccc(C2SCc3nc4ccccc4n32)cc1F (stereo unspecified)
inactive: [1] -49.9% | [2] -1.3% | [3] 24.3% | [4] 1.25% | [5] -13.8% | [6] 18.6%

CCOC(=O)c1sc(N)nc1O
inactive: [1] -5.5% | [2] -0.3% | [3] -3.75% | [4] 5.85% | [5] 6.25% | [6] -8.8%

COc1cc(C(=O)O[C@H]2CCC3CCC2N3C)cc(OC)c1OC (stereo partly specified)
inactive: [1] -46.4% | [2] -31.7% | [3] -4.05% | [4] -9.45% | [5] -3.85% | [6] -47%

Nc1ccc(N=Nc2ccc(C(=O)O)cc2)cc1
inactive: [1] -32.9% | [2] -48% | [3] 18.1% | [4] 3% | [5] -26.4% | [6] -7.6%

O=CCC1CCCCC1
inactive: [1] -4.8% | [2] -2.2% | [3] -13.1% | [4] 16.9% | [5] 22.1% | [6] 6.25%

O=C[C@H](O)CO
inactive: [1] 26.4% | [2] -20.1% | [3] 17.2% | [4] -1.8% | [5] 8.8% | [6] 17.4%

CC[Si](C)(C)COC(N)=O
inactive: [1] -23.2% | [2] 8.1% | [3] -12.4% | [4] -1.55% | [5] -4.15% | [6] -37%

CN(/N=C/c1ccccn1)C1=NCCN1
inactive: [1] -23.9% | [2] -29.4% | [3] -31.2% | [4] 2.75% | [5] 6.55% | [6] -21.4%

CCOC(=O)C(C#N)C1=CC(=O)C(=O)c2ccc(O)cc21 (stereo unspecified)
inactive: [1] -4.8% | [2] -7.65% | [3] -1.15% | [4] 27% | [5] 16.6% | [6] 0.45%

O=C(c1ccccc1)C(CBr)C(Br)c1ccccc1 (stereo unspecified)
inactive: [1] -17.4% | [2] 24.7% | [3] 10.1% | [4] -24.8% | [5] 16.9% | [6] 1.75%

CSc1ncc(Br)c(Sc2nccn2C)n1
inactive: [1] 11.4% | [2] 7.3% | [3] 14.3% | [4] 4.7% | [5] -12% | [6] 2.85%

CCCCOC(=O)c1c(C)c(C)cc(C)c1C
inactive: [1] 18.4% | [2] -7.1% | [3] 6.3% | [4] 12.5% | [5] 5.75% | [6] -9.95%

Cc1cc(CC(=S)[S-])[n+](C)c(CC(=S)S)c1
inactive: [1] 12.2% | [2] 8.05% | [3] -14.1% | [4] 3.75% | [5] -1.55% | [6] 19.8%

COc1cc2c(c([N+](=O)[O-])c1)NC(=O)CC(C)S2 (stereo unspecified)
inactive: [1] -48.8% | [2] -6.25% | [3] 21.9% | [4] -9.4% | [5] 17.4% | [6] -3.45%

CCNc1nc(C)nc2c1cnn2C
inactive: [1] 5% | [2] 4.85% | [3] -1.85% | [4] -13.2% | [5] 17.8% | [6] -1%

NN1C(=O)CC(c2cccc(Cl)c2)C1=O (stereo unspecified)
inactive: [1] 1.7% | [2] 4.55% | [3] -2.4% | [4] 21.9% | [5] -2.6% | [6] 32.3%

COc1c2occc2c(CC(O)C(C)(C)O)c2ccc(=O)oc12 (stereo unspecified)
inactive: [1] 13.4% | [2] -20.7% | [3] 14.8% | [4] -6.75% | [5] -3.75% | [6] -13.2%

CC(=O)/C(=C/n1c(=S)sc2ccccc21)C(=O)Nc1ccc([N+](=O)[O-])cc1
inactive: [1] 6.4% | [2] 4.55% | [3] -2.45% | [4] -15.8% | [5] -19.8% | [6] -8.7%

O=C(/C=C/c1ccc(O)cc1)c1ccc2c(c1)OCO2
inactive: [1] 8.05% | [2] 23.3% | [3] 25.8% | [4] -1.55% | [5] 43% | [6] 43.8%

— PubChem BioAssay (NCI)
